Laboratory results published in ChEMBL document CHEMBL4513135, “CO-ADD screening of IQOG CSIS (Spain) compounds”.
Measured potencies and affinities stand elsewhere.

What follows are compounds tested on Cryptococcus neoformans. Conditions: Concentration 32 ug.mL-1; ASSAY_TEST Inhibition of Fungal Growth; detection method Resazurin; Absorption (OD600-OD570); plate type 384well; NBS; CORNING #3640.
`CN(C)C(=O)Oc1ccc(CCl)c2cccnc12` was tested, and the Inhibition was -46.72%.
`Nc1c2c(nc3c1C(c1ccccc1)CC(=O)N3)CCCC2` (stereo not drawn) showed an Inhibition of -63.29%.
`Cc1nc(N)c(C#N)cc1C(=O)O` was tested, and the Inhibition was -34.98%.
`Cc1ccc(S(=O)(=O)N2[C@H]3CC[C@@H]2CC3)cc1` was tested, and the Inhibition was -10.99%.
In the case of `NNC(=O)c1cn(Cc2ccccc2)c2ccccc12`, the Inhibition is reported as 3.84%.
In the case of `CNCc1cn(C)c2ccc(OC)cc12.Cl`, the Inhibition is reported as -1.31%.
`COc1ccc2c(c1)cc(C[N+](C)(C)C)n2C.[I-]` gave an Inhibition of -0.09%.
With `C#CCN(C)Cc1cc2cc(OCCCC3CCN(Cc4ccc(OC(=O)N(C)C)c5ncccc45)CC3)ccc2n1C` the Inhibition was -77.63%.
Compound `CN1CC=C(c2cccn2C)CC1` has an Inhibition of -4.6%.
`CCOC(=O)c1cc2cc(OC(=O)NC3CCN(Cc4ccccc4)CC3)ccc2[nH]1` gave an Inhibition of -41.14%.
For `CCOC(=O)c1cn(Cc2ccccc2)c2ccccc12`, the Inhibition was -2.24%.
Work on `CCOC(=O)C1=C(OC)OC(=O)CC1c1ccccc1` (stereo not drawn) yielded an Inhibition of -58.88%.
In the case of `C#CCN(C)Cc1cc2cc(OC(=O)N(C)C)ccc2n1C`, the Inhibition is reported as -26.57%.
With `CCOc1nc2nc(C)c(C(=O)O)cc2c(-c2ccccc2)c1C#N` the Inhibition was -54.07%.
`Nc1c2c(nc3ccccc13)CCN(Cc1ccccc1)C2` was tested, and the Inhibition was -78.39%.
`O=C(N1[C@H]2CC[C@@H]1C(c1nnn[nH]1)C2)C(F)(F)F` (stereo partly drawn) showed an Inhibition of -32.17%.
In the case of `C#CCN1CCc2nc3nc(OC)c(C#N)cc3c(N)c2C1`, the Inhibition is reported as -73.36%.
Work on `O=C(CBr)NCc1ccccc1` yielded an Inhibition of 6.35%.
Work on `CC1CC(=O)Nc2nc3c(c(N)c21)CCCC3` (stereo not drawn) yielded an Inhibition of -54.55%.
For `COc1ccc(C=C(C#N)C#N)cc1OC`, the Inhibition was -1.94%.
`COc1cc(C2C(C#N)=C(N)Oc3c2ccc2ccccc32)cc(OC)c1OC` (stereo not drawn) gave an Inhibition of -3.68%.
`N#CC(C#N)=Cc1ccc(Cl)cc1` showed an Inhibition of -1.11%.
With `Cl.ClCCN1CCCCC1` the Inhibition was -9.27%.
With `C#CCN1CCc2nc3nc(Cl)c(C#N)cc3c(N)c2C1` the Inhibition was -89.58%.
With `C#CCN(C)Cc1cc2cc(OCc3ccc(OC(=O)N(C)C)c4ncccc34)ccc2n1C` the Inhibition was -64.25%.
Work on `Cl.ClCCN1CCCC1` yielded an Inhibition of -1.83%.
For `Cc1ccccc1C=C(C#N)C#N`, the Inhibition was -4.61%.
`C#CCN1CCc2nc3ncccc3c(N)c2C1.Cl` was tested, and the Inhibition was -56.71%.
In the case of `N#CCC(=O)c1ccccc1`, the Inhibition is reported as -3.25%.
`OCC(Cc1cnc[nH]1)NCc1ccccc1` (stereo not drawn) showed an Inhibition of 1.68%.
Work on `N#Cc1cc(C#N)c(N2C3CCC2CC3)nc1N` yielded an Inhibition of -1.32%.
With `CCOC(=O)C1=C(C)OC(=O)CC1c1ccccc1` (stereo not drawn) the Inhibition was -25.58%.
Compound `CCOC(=O)C1=C(C)NC(=O)CC1c1ccccc1` (stereo not drawn) has an Inhibition of -58.04%.
`NNCCCc1c[nH]c2ccccc12.O=C(O)/C=C/C(=O)O` was tested, and the Inhibition was 4.26%.
Work on `Cc1ccc(C=C(C#N)C#N)cc1` yielded an Inhibition of -5.46%.
For `NNC(=O)c1cccnc1` [NICOTINIC ACID HYDRAZIDE], the Inhibition was -4.91%.
`[N-]=[N+]=NCC(=O)c1ccc(Br)cc1` was tested, and the Inhibition was -9.49%.
Compound `CN1CC=C(c2cccn2C)CC1.Cl` has an Inhibition of -2.75%.
